Test results as given in PubChem BioAssay (NCI).
Compounds without any hit were thinned out: in the full panel of roughly 83,000, 20% have a hit.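 Values shown are percent growth following 48 h exposure of cells in 96-well plates to a single concentration of compound; below 10 was considered active.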 Calls of active or inactive are those of the source.

Test system: MOLT-4 leukemia
Test: NCI-60 one-dose screen, 48 h (100 = growth as untreated, 0 = no growth, -100 = all killed)
Settings: 10 µM unless noted

Structure (SMILES)	growth
CCCCCCCCCCCCCCCCCC(=O)Nc1ccc(O)cc1	26.7% (inactive)
COc1cc(C(=O)Nc2ccc(N(C)C)cc2)cc(OC)c1OC	92% (inactive)
CC(O)c1cc[cH-]c1.[Fe+2].c1cc[cH-]c1 (stereo not given)	89.3% (inactive)
CC(=O)Nc1ccc(S(=O)(=O)Cl)cc1	104% (inactive)
O=C(OCC1CC2(Cl)C(Cl)=C(Cl)C1(Cl)C2(Cl)Cl)C1C(C(=O)OCC2CC3(Cl)C(Cl)=C(Cl)C2(Cl)C3(Cl)Cl)C2(Cl)C(Cl)=C(Cl)C1(Cl)C2(Cl)Cl (stereo not given)	85% (inactive)
COc1ccc(/C=C/C(=O)/C=C/c2cc3ccccc3[nH]c2=O)cc1	19.4% (inactive)
CC(=O)NCCN	102% (inactive)
NC(CSC(c1ccccc1)(c1ccccc1)c1ccccc1)C(=O)NCC(=O)O (stereo not given)	83.7% (inactive)
CC(Br)c1nc2ccccc2cc1C(N)=O (stereo not given)	86.4% (inactive)
CC(C)(C)c1cc(C[P+](c2ccc(Cl)cc2)(c2ccc(Cl)cc2)c2ccc(Cl)cc2)cc(C(C)(C)C)c1O	35.7% (inactive)
CC(C)OCC1CO1 (stereo not given)	110% (inactive)
N#CCc1ncc(-c2ccc(C(F)(F)F)cc2)c(NC2CCCCCC2)n1	-4.66% [100 µM] (active)
O=C(NCCNCCO)c1cc([N+](=O)[O-])cc([N+](=O)[O-])c1O	102% (inactive)
CCCCS(=O)(=O)c1cc(Nc2ccc(O)c3c2C(=O)c2ccccc2C3=O)ccc1C	61.2% (inactive)
Cn1c2ccccc2c2ccccc21	89.7% (inactive)
CCCCCCCCC(=O)Nc1ccc(O)cc1	57.9% (inactive)
CCCCN(CCCC)c1ccc(C(=O)O)cc1	99% (inactive)
COC1=CC(c2ccc[nH]2)=N/C1=C\c1[nH]c(C)c(C(=O)CCCCC(=O)NC(C)(C)C)c1C	21.2% (inactive)

Structure (SMILES)	growth
O=C(CCC(=O)N(CCO)CCO)N(CCO)CCO	90.8% (inactive)
O=C(CCl)NC1c2ccccc2Oc2ccccc21	62.6% (inactive)
O=P(OCCCl)(OCCCl)C(O)c1ccccc1Cl (stereo not given)	99.8% (inactive)
Oc1ccc(Br)cc1/C=N/NC(=S)NC12CC3CC(CC(C3)C1)C2	1.75% (active)
O=C1C(=O)c2ccccc2C(O)=C1CCCc1ccc(Oc2ccccc2)cc1	50.3% (inactive)
COC(=O)c1cc(Nc2ccc(O)c3c2C(=O)c2c([N+](=O)[O-])ccc(O)c2C3=O)cc(C(=O)OC)c1	25.5% (inactive)
COC(=O)C(N)CC(C)C (stereo not given)	91.9% (inactive)
CC(C)(CNC1CCCCC1)OC(=O)c1ccccc1	93.8% (inactive)
COc1ccc(-c2nnc(SCC(=O)Nc3ccc(C(=O)/C=C/c4cc(OC)c(OC)c(OC)c4)cc3)n2-c2ccccc2)cc1OC	44.5% [100 µM] (inactive)
CCCCCCC(C(=O)OCC)(C(=O)OCC)C1CCCCCC1	104% (inactive)
O=C(NC1CCN(Cc2ccccc2)CC1)c1cc(-c2cccnc2)nc2ccc(Cl)cc12	58.9% (inactive)
CC(=O)CC(=O)OC/C=C(/C)CCC=C(C)C	94.7% (inactive)
CCn1cnc(C[C@H](NC(=O)[C@@H](NC(=O)Nc2cc(C(F)(F)F)cc(C(F)(F)F)c2)C(C)C)C(=O)OC)c1	-54.9% [100 µM] (active)
CN(C)CCOC(=O)C(C)(C)C	95.9% (inactive)
CCCCCCCCCCCCCCCCNC(=S)N/N=C/c1ccc(O)cc1O	48.5% (inactive)
CC(=O)C(CO)C(=O)Nc1ccccc1 (stereo not given)	102% (inactive)
COC(=O)[C@H](Cc1cn(C)cn1)NC(=O)[C@H](Cc1c[nH]c2ccccc12)NC(=O)Nc1cc(C(F)(F)F)cc(C(F)(F)F)c1	-45.8% [100 µM] (active)
